The source made the active and inactive calls. How the source made its calls: active means hit-call score of the fitted dose curve at least 0.9, where 1 is the maximum; inactive means score below 0.9.
What was measured:
[1] = target: Bile acid receptor (Homo sapiens) (UniProt Q96RI1); test: ATG_IR1_CIS: Attagene CIS-FACTORIAL HepG2 Assay for human Nuclear Receptor Subfamily 1 Group H Member 4 (NR1H4), IR1 submotif (AID 2282946); conditions: IR1 reporter transcription, actives raise or lower the signal
In short: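 Readout: reporter transcript levels by RT-PCR with fluorescent capillary electrophoresis, from HepG2 cells transiently transfected with multiplexed cis-regulated reporters and dosed 24 h. Gain- or loss-of-signal fitted versus DMSO negative control.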

[2] = ATG_GRE_CIS: Attagene CIS-FACTORIAL HepG2 Assay for human Glucocorticoid Response Elements (GRE) (AID 2282947); conditions: HepG2 GRE cis-reporter, Attagene multiplex mRNA; actives raise or lower the signal
In short: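 Cells (HepG2) bearing transfected cis-promoter reporter transcription units were treated with chemical for 24 hours. Reporter mRNA was measured via RT-PCR with capillary electrophoresis, and activity was fitted in both directions relative to DMSO.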

[3] = ATG_ISRE_CIS: Attagene CIS-FACTORIAL HepG2 Assay for human Interferon Regulatory Factor 1 (IRF1) binding to an Interferon-Stimulated Response Element (ISRE) (AID 2282948); conditions: HepG2 ISRE cis-reporter (Attagene), mRNA transcription readout; actives raise or lower the signal
In short: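 Endogenous transcription factor activity read as reporter transcript abundance via RT-PCR and capillary electrophoresis. HepG2 cells transiently transfected, 24 h chemical exposure. Gain or loss fitted against DMSO baseline.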

[4] = ATG_M_32_CIS: Attagene CIS-FACTORIAL HepG2 Assay for M32 Transcription Factor (Internal Marker) (AID 2282949); conditions: HepG2 Attagene cis-factorial M32 reporter, mRNA; actives raise or lower the signal;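 further: background control marker of the multiplexed CIS panel rather than a real target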
In short: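 HepG2 human liver cells transiently transfected with cis-promoter-driven multiple reporter transcription units, dosed 24 h. Reporter mRNA quantified by RT-PCR, FAM-labelled primer extension, HpaI digest and capillary electrophoresis; bidirectional fit versus DMSO baseline.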

[5] = ATG_M_06_CIS: Attagene CIS-FACTORIAL HepG2 Assay for M06 Transcription Factor (Internal Marker) (AID 2282950); conditions: HepG2 Attagene CIS-FACTORIAL M06 internal marker reporter; actives raise or lower the signal
In short: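 Terse: HepG2, transient MRTU transfection (FuGene 6), 24 h dosing; total RNA, oligo(dT) RT, PCR, FAM label, HpaI cut, capillary electrophoresis; bidirectional fit vs DMSO baseline; background-control endpoint.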

[6] = target: Hepatocyte nuclear factor 6 (Homo sapiens) (UniProt Q9UBC0); test: ATG_HNF6_CIS: Attagene CIS-FACTORIAL HepG2 Assay for human Hepatocyte Nuclear Factor 6 (HNF6) (AID 2282952); conditions: HepG2 Attagene cis-factorial HNF6 reporter transcription; actives raise or lower the signal
In short: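 Endogenous factor activity read in transiently transfected HepG2 via promoter-regulated reporter transcripts. RNA harvested 24 h post-dosing, reverse-transcribed, PCR-amplified, FAM-labelled, HpaI-digested and resolved by capillary electrophoresis; fitted in both directions against DMSO.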

[7] = target: Heat shock factor protein 1 (Homo sapiens) (UniProt Q00613); test: ATG_HSE_CIS: Attagene CIS-FACTORIAL HepG2 Assay for human Heat Shock Transcription Factor 1 (HSE) (AID 2282953); conditions: HepG2 HSE cis-reporter, Attagene RNA transcription; actives raise or lower the signal
In short: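 Read-out: fluorescence of reporter-specific RT-PCR fragments separated by capillary electrophoresis. HepG2 carrying transfected cis-element reporter units; 24 h dosing; activity fitted in both directions relative to DMSO baseline.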

[8] = ATG_PBREM_CIS: Attagene CIS-FACTORIAL HepG2 Assay for human Phenobarbital-responsive Enhancer Module (PBREM) (AID 2282955); conditions: HepG2 PBREM cis-reporter, Attagene multiplexed transcription; actives raise or lower the signal
In short: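 Endogenous transcription factors in human liver HepG2 cells drive a PBREM cis-element reporter, whose transcript level after 24 h treatment is quantified by RT-PCR with capillary electrophoresis; activity fitted in both directions against DMSO.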

[9] = target: Paired box protein Pax-6 (Homo sapiens) (UniProt P26367); test: ATG_Pax6_CIS: Attagene CIS-FACTORIAL HepG2 Assay for human Paired Box 6 (PAX6) (AID 2282956); conditions: HepG2 CIS-FACTORIAL PAX6 reporter transcription, RNA readout; actives raise or lower the signal
In short: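 Read-out is reporter transcript level, measured by RT-PCR with fluorescent primer extension and capillary electrophoresis after 24 h dosing of transfected HepG2 cells. Activity in either direction fitted relative to DMSO control.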

[10] = ATG_PXRE_CIS: Attagene CIS-FACTORIAL HepG2 Assay for human Pregnane X Receptor Element (PXRE) (AID 2282957); conditions: HepG2 Attagene CIS-FACTORIAL PXRE reporter, mRNA; actives raise or lower the signal
In short: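 Reporter transcripts under endogenous PXR-responsive cis-regulation quantified from total RNA of transfected HepG2 cells 24 h post-dosing, via RT-PCR with fluorescent primer extension and capillary electrophoresis. Gain or loss of signal fitted against DMSO baseline.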

[11] = ATG_PPRE_CIS: Attagene CIS-FACTORIAL HepG2 Assay for human Peroxisome Proliferator-activated Response Element (PPRE) (AID 2282958); conditions: HepG2 PPRE cis-element reporter, Attagene transcription factor profiling; actives raise or lower the signal
In short: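 HepG2, transient MRTU transfection (cis promoter elements, endogenous TFs). 24 h dosing. RNA → oligo(dT) RT → PCR → 6-FAM primer extension → HpaI digest → CE. Bidirectional fit vs DMSO.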

[12] = ATG_RORE_CIS: Attagene CIS-FACTORIAL HepG2 Assay for human RAR-related Orphan Receptor Element (RORE) (AID 2282959); conditions: HepG2 Attagene cis-factorial RORE reporter, mRNA; actives raise or lower the signal
In short: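 Transient MRTU transfection of human HepG2 liver cells (FuGene 6); 24 h compound exposure; TriZol RNA, oligo(dT) RT, PCR, FAM labeling, HpaI cut, CE fragment analysis. DMSO = negative control/baseline.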

[13] = target: Transcription factor Sp1 (Homo sapiens) (UniProt P08047); test: ATG_Sp1_CIS: Attagene CIS-FACTORIAL HepG2 Assay for human Specificity Protein 1 (Sp1) (AID 2282961); conditions: HepG2 Sp1 cis-reporter transcription, actives raise or lower the signal
In short: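 Transient MRTU-transfected HepG2, 24 h compound exposure. Total RNA → oligo(dT) RT → PCR of reporter → 6-FAM primer extension → HpaI digest → CE. Endpoint fitted both directions vs DMSO.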

[14] = ATG_SREBP_CIS: Attagene CIS-FACTORIAL HepG2 Assay for human Sterol Regulatory Element Binding (SREBP) (AID 2282962); conditions: HepG2 Attagene cis-factorial SREBP reporter, mRNA; actives raise or lower the signal
In short: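 Endogenous SREBP activity read as cis-element-driven reporter transcript in transiently transfected HepG2, 24 h post-dosing; quantified via RT-PCR plus capillary electrophoresis of fluorescent fragments. Gain or loss of signal fitted relative to DMSO baseline.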

[15] = target: Signal transducer and activator of transcription 3 (Homo sapiens) (UniProt P40763); test: ATG_STAT3_CIS: Attagene CIS-FACTORIAL HepG2 Assay for human Signal Transducer and Activator of Transcription 3 (STAT3) (AID 2282963); conditions: HepG2, Attagene cis-factorial STAT3 reporter transcription; actives raise or lower the signal
In short: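 HepG2, MRTU-transfected, 24 h dosing. RNA → RT → PCR → FAM label → HpaI → CE. Bidirectional fit vs DMSO.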

[16] = ATG_TA_CIS: Attagene CIS-FACTORIAL HepG2 Assay for human TA Basal Promoter (AID 2282964); conditions: HepG2 Attagene CIS-factorial TA basal promoter reporter; actives raise or lower the signal
In short: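 Transfected HepG2, 24 h compound exposure; RNA → RT-PCR → FAM primer extension → HpaI cut → CE fluorescence. Gain/loss-of-signal fitted against DMSO negative control. Background-control readout.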

[17] = ATG_TCF_b_cat_CIS: Attagene CIS-FACTORIAL HepG2 Assay for human T-Cell-Factor with beta-catenin (TCF/b-cat) (AID 2282965); conditions: HepG2 TCF/beta-catenin cis-reporter transcription, actives raise or lower the signal
In short: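 HepG2 cells transiently transfected with multiple cis-promoter-regulated reporter transcription units, so endogenous transcription factor activity is measured. Reporter mRNA read 24 hours after dosing by RT-PCR, fluorescent labelling and capillary electrophoresis; bidirectional fitting against DMSO.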

[18] = target: Hypoxia-inducible factor 1-alpha (Homo sapiens) (UniProt Q16665); test: ATG_HIF1a_CIS: Attagene CIS-FACTORIAL HepG2 Assay for human Hypoxia Inducible Factor 1 (HIF1A) (AID 2282951); conditions: HepG2 Attagene cis-factorial HIF1a reporter transcription; actives raise or lower the signal
In short: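 Transient MRTU transfection of human HepG2 liver cells, 24 h compound treatment, then total RNA isolation, oligo(dT) reverse transcription, PCR amplification, fluorescent labelling and capillary electrophoresis of reporter fragments. Gain or loss relative to DMSO.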

[19] = ATG_MRE_CIS: Attagene CIS-FACTORIAL HepG2 Assay for human Metal Responsive Element (MRE) (AID 2282954); conditions: HepG2 MRE cis-reporter transcription, Attagene multiplex; actives raise or lower the signal
In short: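 Cells were transfected with cis-promoter reporter transcription units, then dosed for 24 h. RNA was reverse-transcribed, amplified, fluorescently labelled and resolved by capillary electrophoresis, and activity was fitted in both directions relative to DMSO.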

[20] = ATG_Sox_CIS: Attagene CIS-FACTORIAL HepG2 Assay for human SRY-box transcription factor (SOX) (AID 2282960); conditions: HepG2 Attagene cis-factorial SOX reporter, mRNA; actives raise or lower the signal
In short: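 Endogenous factor activity in human liver HepG2 cells carrying transfected cis-regulated reporter units. RNA taken 24 h post-dose, reverse-transcribed, PCR-amplified and sized by capillary electrophoresis. Gain or loss of signal fitted relative to DMSO.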

Measured: AC50

Signal transducer and activator of transcription 3 (Homo sapiens), sequence (P40763 whole entry, looked up): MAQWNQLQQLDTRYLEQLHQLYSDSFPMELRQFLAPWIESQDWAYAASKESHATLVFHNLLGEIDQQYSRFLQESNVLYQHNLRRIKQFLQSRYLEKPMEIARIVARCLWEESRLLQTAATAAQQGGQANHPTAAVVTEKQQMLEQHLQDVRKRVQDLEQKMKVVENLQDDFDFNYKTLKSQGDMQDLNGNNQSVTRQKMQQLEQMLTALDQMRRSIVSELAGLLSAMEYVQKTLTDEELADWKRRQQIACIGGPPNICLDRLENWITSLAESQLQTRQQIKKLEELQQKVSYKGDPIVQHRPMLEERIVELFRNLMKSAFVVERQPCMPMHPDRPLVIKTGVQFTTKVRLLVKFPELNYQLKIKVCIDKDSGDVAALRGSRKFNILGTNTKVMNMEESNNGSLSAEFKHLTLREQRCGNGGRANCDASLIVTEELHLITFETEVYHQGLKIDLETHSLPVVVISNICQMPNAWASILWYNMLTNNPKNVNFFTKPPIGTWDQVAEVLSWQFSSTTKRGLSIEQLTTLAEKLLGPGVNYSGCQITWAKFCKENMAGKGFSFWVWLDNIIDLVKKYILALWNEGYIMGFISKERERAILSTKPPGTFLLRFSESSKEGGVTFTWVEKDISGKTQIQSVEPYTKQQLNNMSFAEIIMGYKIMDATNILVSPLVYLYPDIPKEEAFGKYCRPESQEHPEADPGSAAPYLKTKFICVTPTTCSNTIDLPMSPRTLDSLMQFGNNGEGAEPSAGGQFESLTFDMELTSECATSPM
Heat shock factor protein 1 (Homo sapiens), sequence (Q00613 whole entry, looked up, the tested form may be a part): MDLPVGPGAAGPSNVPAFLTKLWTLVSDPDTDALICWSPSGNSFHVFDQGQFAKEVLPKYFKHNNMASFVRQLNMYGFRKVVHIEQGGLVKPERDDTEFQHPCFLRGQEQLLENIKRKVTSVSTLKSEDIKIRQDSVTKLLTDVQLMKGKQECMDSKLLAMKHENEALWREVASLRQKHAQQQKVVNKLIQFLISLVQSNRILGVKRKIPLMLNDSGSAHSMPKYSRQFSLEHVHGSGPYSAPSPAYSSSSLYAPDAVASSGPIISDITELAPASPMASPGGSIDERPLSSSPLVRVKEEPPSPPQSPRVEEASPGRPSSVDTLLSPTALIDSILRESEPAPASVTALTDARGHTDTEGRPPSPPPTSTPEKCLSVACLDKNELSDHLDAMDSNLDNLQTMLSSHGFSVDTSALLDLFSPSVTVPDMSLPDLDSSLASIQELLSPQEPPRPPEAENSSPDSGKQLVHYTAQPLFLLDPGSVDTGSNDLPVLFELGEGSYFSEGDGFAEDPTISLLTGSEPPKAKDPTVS
Transcription factor Sp1 (Homo sapiens), sequence (P08047 whole entry, looked up): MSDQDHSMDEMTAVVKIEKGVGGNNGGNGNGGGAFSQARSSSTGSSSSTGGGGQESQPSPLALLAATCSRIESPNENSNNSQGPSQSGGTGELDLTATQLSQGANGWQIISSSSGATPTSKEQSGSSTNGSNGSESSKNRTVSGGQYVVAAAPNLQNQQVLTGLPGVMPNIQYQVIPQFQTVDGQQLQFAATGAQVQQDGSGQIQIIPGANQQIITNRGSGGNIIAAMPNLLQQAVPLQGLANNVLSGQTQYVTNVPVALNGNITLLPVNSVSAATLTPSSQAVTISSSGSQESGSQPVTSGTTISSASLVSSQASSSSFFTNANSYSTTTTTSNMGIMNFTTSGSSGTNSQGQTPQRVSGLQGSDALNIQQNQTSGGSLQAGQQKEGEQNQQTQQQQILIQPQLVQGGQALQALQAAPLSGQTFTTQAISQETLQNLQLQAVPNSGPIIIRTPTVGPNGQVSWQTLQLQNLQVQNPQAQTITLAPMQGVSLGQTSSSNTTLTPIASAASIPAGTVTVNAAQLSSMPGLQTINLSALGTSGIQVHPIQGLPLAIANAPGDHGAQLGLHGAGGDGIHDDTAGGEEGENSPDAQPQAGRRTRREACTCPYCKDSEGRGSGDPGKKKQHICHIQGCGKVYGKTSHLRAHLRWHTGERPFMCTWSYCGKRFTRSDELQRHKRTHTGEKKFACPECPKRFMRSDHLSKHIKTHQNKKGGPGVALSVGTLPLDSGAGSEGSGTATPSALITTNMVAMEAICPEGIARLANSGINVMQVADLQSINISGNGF
Hepatocyte nuclear factor 6 (Homo sapiens), sequence (Q9UBC0 whole entry, looked up): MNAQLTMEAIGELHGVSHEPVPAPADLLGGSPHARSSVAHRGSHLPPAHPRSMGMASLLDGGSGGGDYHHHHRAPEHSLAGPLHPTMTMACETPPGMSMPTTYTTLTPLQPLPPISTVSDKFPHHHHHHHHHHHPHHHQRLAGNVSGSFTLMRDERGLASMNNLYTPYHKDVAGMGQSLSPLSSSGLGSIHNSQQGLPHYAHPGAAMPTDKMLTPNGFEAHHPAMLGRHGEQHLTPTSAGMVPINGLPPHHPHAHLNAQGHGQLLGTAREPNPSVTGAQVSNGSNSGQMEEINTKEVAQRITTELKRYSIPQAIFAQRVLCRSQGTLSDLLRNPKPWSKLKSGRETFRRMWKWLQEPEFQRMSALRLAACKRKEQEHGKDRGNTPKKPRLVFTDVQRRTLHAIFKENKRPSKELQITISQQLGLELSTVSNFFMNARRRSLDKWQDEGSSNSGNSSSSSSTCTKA
Paired box protein Pax-6 (Homo sapiens), sequence (P26367 whole entry, looked up): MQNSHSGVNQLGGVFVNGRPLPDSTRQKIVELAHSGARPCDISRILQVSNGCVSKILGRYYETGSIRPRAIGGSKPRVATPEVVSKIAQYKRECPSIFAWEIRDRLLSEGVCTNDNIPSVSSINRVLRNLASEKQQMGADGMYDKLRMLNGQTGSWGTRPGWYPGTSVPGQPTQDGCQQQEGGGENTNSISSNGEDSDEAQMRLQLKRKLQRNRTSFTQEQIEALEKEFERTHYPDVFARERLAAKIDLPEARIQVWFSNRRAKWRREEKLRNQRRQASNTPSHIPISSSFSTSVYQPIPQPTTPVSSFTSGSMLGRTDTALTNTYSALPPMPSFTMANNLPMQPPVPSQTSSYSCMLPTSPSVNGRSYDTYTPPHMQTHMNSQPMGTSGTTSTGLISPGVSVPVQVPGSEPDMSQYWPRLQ
Bile acid receptor (Homo sapiens), sequence (Q96RI1 whole entry, looked up): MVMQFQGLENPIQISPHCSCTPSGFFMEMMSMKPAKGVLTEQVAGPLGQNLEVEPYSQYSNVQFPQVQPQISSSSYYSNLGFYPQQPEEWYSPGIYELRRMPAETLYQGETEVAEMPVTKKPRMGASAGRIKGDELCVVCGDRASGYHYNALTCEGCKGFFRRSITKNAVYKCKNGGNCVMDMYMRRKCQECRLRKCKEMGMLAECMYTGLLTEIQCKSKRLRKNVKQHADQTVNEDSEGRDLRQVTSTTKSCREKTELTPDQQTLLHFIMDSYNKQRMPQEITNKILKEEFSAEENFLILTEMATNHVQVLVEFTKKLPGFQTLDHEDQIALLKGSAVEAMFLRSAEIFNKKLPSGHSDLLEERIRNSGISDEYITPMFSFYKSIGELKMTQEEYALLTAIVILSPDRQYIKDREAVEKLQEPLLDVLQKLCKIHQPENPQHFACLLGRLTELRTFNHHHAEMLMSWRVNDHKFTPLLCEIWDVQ
Hypoxia-inducible factor 1-alpha (Homo sapiens), sequence (Q16665 whole entry, looked up, the tested form may be a part): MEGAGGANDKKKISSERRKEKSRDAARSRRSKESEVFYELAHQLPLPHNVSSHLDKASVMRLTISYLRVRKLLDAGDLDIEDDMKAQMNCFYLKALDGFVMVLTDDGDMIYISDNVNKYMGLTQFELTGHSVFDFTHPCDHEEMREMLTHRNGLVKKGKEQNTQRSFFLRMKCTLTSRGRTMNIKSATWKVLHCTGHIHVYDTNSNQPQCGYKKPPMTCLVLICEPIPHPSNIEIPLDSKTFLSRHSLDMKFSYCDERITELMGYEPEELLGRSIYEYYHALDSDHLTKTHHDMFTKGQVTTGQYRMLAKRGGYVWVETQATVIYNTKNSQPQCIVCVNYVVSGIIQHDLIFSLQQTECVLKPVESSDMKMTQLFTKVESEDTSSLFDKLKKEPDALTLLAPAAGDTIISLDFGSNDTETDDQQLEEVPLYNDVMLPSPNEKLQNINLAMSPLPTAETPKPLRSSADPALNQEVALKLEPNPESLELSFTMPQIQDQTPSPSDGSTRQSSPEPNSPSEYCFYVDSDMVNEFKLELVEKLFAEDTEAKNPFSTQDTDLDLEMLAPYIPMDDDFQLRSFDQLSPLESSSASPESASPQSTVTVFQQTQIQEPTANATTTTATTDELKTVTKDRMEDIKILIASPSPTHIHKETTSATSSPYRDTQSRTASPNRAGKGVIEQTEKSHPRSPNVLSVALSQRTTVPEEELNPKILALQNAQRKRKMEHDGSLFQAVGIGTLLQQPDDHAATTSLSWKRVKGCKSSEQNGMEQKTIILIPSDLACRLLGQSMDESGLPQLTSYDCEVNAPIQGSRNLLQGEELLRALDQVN

CC(O)CN(CCN(CC(C)O)CC(C)O)CC(C)O (stereo unspecified)
not listed: [18] | [19] | [20]
inactive: all other assays above

CN(C)c1ccc(Cc2ccc(N(C)C)cc2)cc1
active: [19] 50.3 µM | [10] 26.6 µM | [11] 36.7 µM | [13] 100 µM | [14] 43.4 µM
not listed: [8]
inactive: all other assays above

CC(C)(O)c1coc(S(=O)(=O)NC(=O)Nc2c3c(cc4c2CCC4)CCC3)c1
active: [10] 26.9 µM
not listed: [11] | [19]
inactive: all other assays above

CCN(C(=O)c1cc(C)cc(OC[C@H](C)Nc2ccncc2)c1)C(C)C
active: [1] 42 µM | [10] 4.97 µM | [14] 18.2 µM
not listed: [11] | [12] | [19] | [20]
inactive: all other assays above

CCc1cc(SCc2sc(-c3ccc(C(F)(F)F)cc3)nc2CN2CCN(c3ccc(OC)cc3)CC2)ccc1OCC(=O)O
active: [1] 3.93 µM | [3] 14 µM | [18] 15.3 µM | [7] 18.1 µM | [8] 17 µM | [9] 17.5 µM | [11] 0.0329 µM | [12] 11 µM | [14] 0.225 µM | [16] 14.8 µM | [17] 7.72 µM
inactive: [2] | [4] | [5] | [6] | [10] | [13] | [15]

Cc1[nH]cnc1C[C@H]1CCc2c(C)c3ccccc3n2C1=O
active: [3] 21.9 µM | [18] 20.7 µM | [7] 46.5 µM | [19] 33.9 µM | [8] 15.8 µM | [9] 37.2 µM | [10] 7.57 µM | [12] 18.9 µM | [16] 29.7 µM | [17] 15.8 µM
inactive: [1] | [2] | [4] | [5] | [6] | [20] | [13] | [14] | [15]

CC[C@H](C)C(=O)O[C@H]1C[C@@H](C)C=C2C=C[C@H](C)[C@H](CC[C@@H]3C[C@@H](O)CC(=O)O3)[C@H]21
active: [10] 1.8 µM | [14] 1.36 µM
not listed: [19]
inactive: all other assays above
